Source: PubChem BioAssay (NCI)
Compounds without any hit were thinned out: in the full panel of roughly 83,000, 20% have a hit.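 Negative percent growth values reflect cell death: -40 means 40% of the cells present at the start died, and -100 means all died.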 A number with no mark means an inactive call. Calls of active or inactive are those of the source. How the source made its calls: active means growth percent below 10; inactive means the rest.

tested on: 786-0 renal; assay: NCI-60 one-dose screen, 48 h (100 = growth as untreated, 0 = no growth, -100 = all killed); conditions: 10 µM unless noted

| SMILES | growth |
| --- | --- |
| C=C1C(=O)O[C@H]2[C@H]1CC/C(COC(=O)C(=O)c1c[nH]c3ccccc13)=C\CC[C@@]1(C)O[C@@H]21 | -75.8% (active) |
| S=C(c1ccc2c(c1)OCO2)N1CCN(c2ccccc2Cl)CC1 | 92.4% |
| CC(C)(C)CC(C)(C)Nc1c(-c2ccncc2)nc2cnccn12 | 96.6% |
| COCCN(C(=O)c1ccc(F)cc1F)c1c(N)n(Cc2ccccc2)c(=O)[nH]c1=O | 102% |
| Cc1ccc(N(C(=O)CCc2c[nH]c3ccccc23)[C@H](C(=O)Nc2ccc(Cl)cc2)c2cccc([N+](=O)[O-])c2)cc1 | 90.5% |
| COC(=O)c1c2c(c(C)[n+]([O-])c1C)C(=O)C(NCc1ccc(F)cc1)=CC2=O | 48.7% |
| COc1ccc(Cl)cc1NC(=O)C(Br)C(Br)C(=O)O (configuration not stated) | 102% |
| O=C1Nc2ccccc2/C1=C/c1cn(C(=O)c2c(Cl)cccc2Cl)c2ccccc12 | 57.1% |
| COC(=O)/C=C1\S/C(=N\NS(=O)(=O)c2ccc(C)cc2)N(c2ccccc2)C1=O | 108% |
| CCCCCCCC/C=C\CCCCCCCCOc1ccccc1CC(=O)NCC[N+](C)(C)C | 50.5% |
| NC(=S)Nc1cccc(O)c1 | 100% |
| CCCCCS(=O)(=O)Nc1ccc(C(=O)O)cc1 | 102% |
| CCCCCCCCCOc1c(OC)cc(C2CC(=O)Nc3c2c(C)nn3-c2nc3ccccc3[nH]2)cc1OC (configuration not stated) | -70.7% (active) |
| C=C1C(=O)O[C@H]2[C@H]1CC/C(CNC(=O)/C=C/c1ccc(Cl)cc1Cl)=C\CC[C@@]1(C)O[C@@H]21 | -77.1% (active) |
| NNC(=O)c1nc(N)n(-c2ccc(S(N)(=O)=O)cc2)n1 | 95.7% |
| C(=N\Nc1ncc(-c2cc3cc4c(cc3o2)OCO4)s1)/c1ccco1 | 1.77% (active) |
| O=C(/C=C/c1cccc(O)c1)c1cccc(-n2cc(-c3ccc4ccccc4c3)[nH]c2=O)c1 | -87.9% (active) |
| COc1cc(Cn2ncc3ccc(NC(=O)c4cc5ccccc5oc4=N)cc32)cc(OC)c1OC | 68% |
| O=C(CC(SCc1ccccc1)c1ccccc1)c1ccccc1 (configuration not stated) | 84% |

| SMILES | growth |
| --- | --- |
| CCOc1ccccc1-c1cc(-c2cccs2)c(C#N)c(=O)[nH]1 | 92.1% |
| N#CC1=C(NC=O)Oc2c(ccc3ccccc23)C1c1ccccc1 (configuration not stated) | 22% |
| COc1cc(C2CC(c3cc(OC)c(OCCCOc4ccc(-n5c(/C=C/c6ccccc6)nc6ccccc6c5=O)cc4)c(OC)c3)=NO2)cc(OC)c1OC (configuration not stated) | 108% |
| O=C1Nc2ccc(F)cc2C12Nc1cc(Cl)ccc1S2 (configuration not stated) | 105% |
| CCN(CC)CCN1C(=O)c2c(c(C)c3c(oc4cc(O)ccc43)c2C)C1=O | -80.9% (active) |
| O=C(O)c1ccc2c(c1Cl)C(=O)c1ccccc1C2=O | 91.1% |
| CN(c1ccccc1)c1ccc2c(c1)OCCC21CC1Nc1cnccc1C(=O)O (configuration not stated) | 72.9% |
| CC1O[C@@H](OC2[C@H](OC(=O)/C=C/c3ccc(O)c(O)c3)C(COC3O[C@H](C)C(O)C(O)[C@@H]3O)O[C@@H](OCCc3ccc(O)c(O)c3)[C@H]2O)[C@@H](O)C(O)[C@H]1O (some centres not stated) | 98.8% |
| O=C(CSc1nnc(-c2ccc(NC(=O)c3cccnc3)cc2)o1)Nc1cccc(Br)c1 | 94.2% |
| CCN1C(=O)N(CC)C2Nn3c(s/c(=C\c4ccc(Cl)cc4Cl)c3=O)=NC21 (configuration not stated) | 34% |
| COc1ccc(/C=N/C2=C(C#N)C(c3ccc(OC)cc3)c3ccc4ccccc4c3O2)cc1 (configuration not stated) | 95.1% |
| CCOC(=O)C/C(C)=N\NC(=O)c1ccncc1 | 92.1% |
| COC(=O)[C@H](CSC)N(C)C(=O)[C@@H]1CSSC[C@@H](NC(=O)c2nc3ccccc3cc2O)C(=O)NCC(=O)N1C | 111% |
| COc1ccc2[nH]c(O)c(C(=Nc3ccc(N(C)C(=O)CN4CCN(C)CC4)cc3)c3ccccc3)c2c1 | 42.4% |
| O=[N+]([O-])c1ccc(N2c3ccncc3Sc3ccncc32)cc1 | 107% |
| COc1ccc(CNC(=O)C(O)C(Cc2ccccc2)NC(=O)c2[nH]c3ccccc3c(=O)c2C)cc1OC (configuration not stated) | 101% |
| N#C/C(=C/C=C/c1cccc(Cl)c1)S(=O)c1ccccc1 (configuration not stated) | -88.7% (active) |
| COC(=O)[C@]12CC[C@@H](C)[C@H](C)[C@@H]1C1=CC[C@@H]3[C@@]4(C)C(C=O)=C[C@@](C)(COC(C)=O)C4=CC[C@@]3(C)[C@]1(C)CC2 | -33.7% (active) |
